PubChem BioAssay (NCI)
This is part of a sample that, as a whole, favours compounds with a hit. Of some 83,000 tested, about 20% had one in any assay.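 Plates (96-well) were seeded with cells, treated with compound at one concentration, and incubated for 48 hours before percent growth was determined.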 Activity calls are given as the source filed them. How the source made its calls: active means growth percent below 10; inactive means the rest.

Assays:
Test in all cases: NCI-60 one-dose screen, 48 h (100 = growth as untreated, 0 = no growth, -100 = all killed)
Conditions in all cases: 10 µM unless noted
[1] = test system: HCT-15 colon
[2] = test system: HT29 colon
[3] = test system: SNB-75 CNS
[4] = test system: SNB-19 CNS
[5] = test system: U251 CNS
[6] = test system: PC-3 prostate
[7] = test system: SK-MEL-5 melanoma
[8] = test system: UACC-62 melanoma
[9] = test system: LOX IMVI melanoma
[10] = test system: SK-MEL-28 melanoma

Measured: growth

Clc1cccc(/C=N/Nc2nc(N/N=C/c3cccc(Cl)c3)nc(N3CCOCC3)n2)c1
inactive: [3] 103% | [4] 88% | [5] 60.4% | [6] 41.5% | [7] 44.1% | [8] 91.7% | [9] 32.6%
active: [1] -11.1% | [2] 8.21%

O=C(CSc1nc2ccccc2c(=O)n1-c1ccccc1)N/N=C/c1ccc(Oc2ccc(Br)cc2)cc1
inactive: [1] 63.7% | [2] 38.2% | [3] 57.8% | [4] 39.9% | [5] 21.5% | [6] 71.8% | [7] 59.1% | [8] 68.8% | [9] 21%

CN1CCN(c2ccc(Nc3nc(NCCNC(=O)c4ccc(F)cc4)c4sccc4n3)cc2)CC1
inactive: [1] 28.2% | [2] 32% | [3] 91.5% | [4] 91.8% | [5] 37% | [6] 72.2% | [7] 25.2% | [8] 33.8%
active: [9] 8.7%

COc1ccccc1/C=C1\Oc2ccc(O)c(O)c2C1=O
inactive: [1] 77.5% | [2] 105% | [3] 82.6% | [4] 86.4% | [5] 86.8% | [6] 98.7% | [7] 99% | [8] 92.1% | [9] 83.5%

Cc1ccc(C(=O)Nc2ccc(CNCCN3CCOCC3)c(C(F)(F)F)c2)cc1C#Cc1cnc2cccnn12
inactive: [4] 36.6% | [6] 19.3% | [8] 15.1%
active: [1] 7.26% | [2] 2.36% | [3] -18% | [5] 6.06% | [7] -85.9% | [9] -85.6%

O=C(CCCCCCN1CC(=O)N2[C@@H](c3ccc(Cl)s3)c3[nH]c4ccccc4c3C[C@H]2C1=O)NO
inactive: [1] 77.1% | [2] 38.9% | [3] 22.5% | [4] 52.2% | [5] 50.3% | [6] 47.4% | [7] 19.7% | [8] 21.9%
active: [9] -62.7%

O=C(CSc1nnc(-c2cccs2)n1-c1ccccc1)Nc1ccccc1F
inactive: [1] 52.7% | [2] 75.1% | [3] 84.4% | [4] 83.2% | [5] 89.3% | [6] 93.3% | [7] 91.2% | [8] 57.7% | [9] 78.9%

CCOC(=O)c1c(NCC(=O)Nc2cccc([N+](=O)[O-])c2)sc(C(C)=O)c1C
active: [1] -6.35% | [2] -35.3% | [3] -0.605% | [4] 9.51% | [5] -13.2% | [6] -14.5% | [7] -82.9% | [8] -19.6% | [9] -38.1%

CN(C)c1ccc(-c2cc(-c3c[nH]c4ccccc34)nc(N)c2C#N)cc1
inactive: [1] 11.9% | [2] 11.3% | [3] 21.1% | [4] 40.7% | [5] 26.5% | [6] 37% | [7] 29.8% | [8] 42% | [9] 11.3%

CC(C)(C)c1cc(NC(=O)Nc2ccc(-c3cn4c5c(sc4n3)CCc3c[nH]cc3-5)cc2)no1
active: [1] 5% | [2] -66% | [3] -12.9% | [5] -14.6% | [9] -22.5%
inactive: [4] 21.7% | [6] 21.9% | [7] 19.1% | [8] 49.9%

Cc1csc(/N=C(N)/N=C(\N)c2cccc(C#N)c2)n1
inactive: [1] 39.3% | [2] 62.4% | [3] 59.5% | [4] 72.3% | [5] 64.7% | [6] 77.4% | [7] 85.7% | [8] 52.1% | [9] 78.1%

Clc1ccc2[nH]cc(-c3nn4cc(-c5ccncc5)nc4s3)c2c1
inactive: [1] 57.6% | [2] 72.8% | [3] 72.4% | [4] 24.4% | [5] 52.5% | [7] 38.3% | [8] 25.8% | [9] 49.9%
active: [6] 9.36%

Cc1ccc(/C(N)=N/C(N)=N/c2nc3ccccc3s2)cc1
active: [9] -17%
inactive: [1] 52.2% | [2] 110% | [3] 96.5% | [4] 95.3% | [5] 82% | [6] 63.5% | [7] 91% | [8] 91.9%

COc1ccc2c(c1)C=CC1(O2)Oc2ccc(OC)cc2C=C1C (stereo not drawn)
inactive: [1] 24.7% | [4] 27.5% | [5] 12.3% | [6] 29.8% | [7] 24.9% | [8] 19.1% | [9] 22.2%
active: [2] 4.04% | [3] -8.45%

CCOP(=O)(OCC)OC[C@]12CCC(C)(C)C[C@H]1C1=CC[C@@H]3[C@@]4(C)CC[C@H](OP(=O)(OCC)OCC)C(C)(C)[C@@H]4CC[C@@]3(C)[C@]1(C)CC2
inactive: [1] 34.6% | [2] 41.4% | [3] 58.9% | [4] 71.2% | [5] 49.1% | [6] 19.3% | [7] 31.3% | [8] 53.9% | [9] 37.2%

Cc1cc2nc(C(Cl)Cl)nc(-c3ccc(S(=O)(=O)N(C)C)cc3)n2n1
active: [1] 5.58%
inactive: [2] 18% | [3] 55.5% | [4] 58.4% | [5] 39.2% | [6] 67.4% | [7] 80.3% | [8] 68.5% | [9] 17.7%

Cc1[nH]c(C(=O)Nc2ccc(C(=O)NCC3CCNCC3)cc2OC(C)C)c(Cl)c1Cl
active: [5] 8.95% | [9] 9.32%
inactive: [1] 93.7% | [2] 40.6% | [3] 44.8% | [4] 64.2% | [6] 61.6% | [7] 95.9% | [8] 98.8% | [10] 83.9%

O=C1C(SCc2ccccc2)=C(Cl)CN1c1ccc(Cl)cc1
inactive: [1] 88.6% | [2] 84.5% | [3] 103% | [4] 96.9% | [5] 86.3% | [6] 107% | [7] 99.3% | [8] 93.5%
active: [9] 5.82%

CN1CCN(c2ccc(C(=O)/C=C/c3cc(F)cc(C(F)(F)F)c3)cc2)CC1
active: [9] 7.73%
inactive: [1] 27.5% | [2] 15.9% | [3] 59.9% | [4] 81.7% | [5] 51.4% | [6] 60.2% | [7] 71.3% | [8] 82.8%

CC(Nc1c(C#N)cnc2ccc(-c3cncc(O)c3)cc12)c1ccccc1 (stereo not drawn)
inactive: [2] 46.8% | [3] 10.5%
active: [1] 4.88% | [4] -6.67% | [5] 6.74% | [6] 9.41% | [7] -89.4% | [8] -51.2% | [9] 1.56%

Cc1ccc(NC(=O)Nc2nc3ccc([N+](=O)[O-])cc3s2)cc1
inactive: [2] 11.7% | [4] 11.3% | [9] 11.6%
active: [1] 7.79% | [3] 1.44% | [5] 4.96% | [6] -1.61% | [7] -55% | [8] 9.49%

CCOC(=O)c1cccnc1Nc1ccc(NC(=O)Nc2ccc(Cl)c(C(F)(F)F)c2)cc1
active: [6] 7.22%
inactive: [1] 14.4% | [2] 36.1% | [3] 106% | [4] 49.3% | [5] 30.1% | [7] 67.8% | [8] 45.4% | [9] 22.5% | [10] 43.7%

COc1ccc2c(c1)c(-c1nn3cc(-c4ccncc4)nc3s1)cn2C
inactive: [1] 60.7% | [2] 79.2% | [3] 29.6% | [4] 86.1% | [5] 83% | [6] 71.2% | [7] 86.3% | [8] 68.7% | [9] 65.9%

COc1ccccc1/C=C/C(=O)c1nnn(-c2ccc(F)cc2)c1C
active: [2] 4.8% | [9] 2.13%
inactive: [1] 22.9% | [3] 40.6% | [4] 63.2% | [5] 36.3% | [6] 68.9% | [7] 79.3% | [8] 59.4%

COc1ccc2[nH]cc(/C=N/Nc3ccnc4cc(Cl)ccc34)c2c1
active: [1] -88.1% | [2] -42.3% | [3] -94.1% | [4] -100% | [5] -83.3% | [6] -86.4% | [7] -100% | [8] -98.3% | [9] -92.7%

COc1ccc(C2c3[nH]c4ccc(Cl)cc4c3CCN2c2oc(CO)nc2C#N)cc1 (stereo not drawn)
inactive: [1] 22.2% | [2] 22.9% | [3] 46.5% | [4] 51.9% | [5] 38.9% | [6] 41.3% | [7] 29.7% | [8] 39.3% | [9] 24.2%

CCN(CC)c1ccc(/C=N/NC(=O)c2ccc(S(N)(=O)=O)cc2)c(O)c1
active: [7] -7.45% | [8] -3.75% | [9] 0.484%
inactive: [1] 20.9% | [2] 25.4% | [3] 47.8% | [4] 29.9% | [5] 20.8% | [6] 34.9%

CC1(C)CC[C@]2(C(=O)O)CC[C@]3(C)C(=CC[C@@H]4[C@@]5(C)CC[C@H](NOCCCN)C(C)(C)[C@@H]5CC[C@]43C)[C@@H]2C1
inactive: [1] 64.8% | [2] 74% | [3] 97% | [4] 93.2% | [5] 69% | [6] 65.3% | [7] 61.2% | [8] 71.4% | [9] 32.4%

O=C(Nc1ccc(Cl)c(C(F)(F)F)c1)Nc1ccc2c(ccn2C(=O)c2cccc(F)c2)c1
active: [6] 9.11%
inactive: [1] 17% | [2] 39.8% | [3] 55% | [4] 39.7% | [5] 23.3% | [7] 62.9% | [8] 39.7% | [9] 38.4%
